Source: PubChem
sEH inh: soluble epoxide hydrolase inhibitors, primary screen, biochemical, human sEH; Bifunctional epoxide hydrolase 2 (Homo sapiens), P34913; inhibition, % at 2 µM; 91,000 compounds, 0.34% hits; recombinant human sEH enzymatic activity assay; in the data active means inhibition above about 80%
Target sequence (P34913 whole entry, looked up): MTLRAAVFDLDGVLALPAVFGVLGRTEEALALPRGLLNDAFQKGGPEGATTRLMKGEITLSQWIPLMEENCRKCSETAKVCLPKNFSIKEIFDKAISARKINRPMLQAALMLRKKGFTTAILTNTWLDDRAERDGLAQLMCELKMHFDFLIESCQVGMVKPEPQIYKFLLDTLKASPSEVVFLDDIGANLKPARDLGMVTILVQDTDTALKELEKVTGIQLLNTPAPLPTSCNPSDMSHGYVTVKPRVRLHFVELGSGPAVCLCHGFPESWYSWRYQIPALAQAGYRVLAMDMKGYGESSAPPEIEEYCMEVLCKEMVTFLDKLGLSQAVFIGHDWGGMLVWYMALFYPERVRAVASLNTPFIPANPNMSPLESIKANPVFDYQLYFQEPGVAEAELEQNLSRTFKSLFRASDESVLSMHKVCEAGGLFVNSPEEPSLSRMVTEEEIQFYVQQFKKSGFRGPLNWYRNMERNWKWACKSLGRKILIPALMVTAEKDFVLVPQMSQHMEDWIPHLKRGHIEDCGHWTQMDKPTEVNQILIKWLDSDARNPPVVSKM
CYP2C19 activ: human CYP2C19 activators, primary screen, biochemical, luminescence. Cytochrome P450 2C19 (Homo sapiens), P33261. recombinant CYP2C19, luciferin-H EGE luminescence; hits give high values; 0 = fully inhibited enzyme, 1 = untreated enzyme. activation factor at 5 µM. 96,000 tested, under 10 active;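 active means activation factor of at least 2 at 5 µM in the primary screen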;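 further: 0 = wells with 2.5 mM tranylcypromine and 1 = vehicle-only wells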
CYP2C19 inhib: blockers of cytochrome P450 2C19 activity – biochemical, luminescence, ADME assay, primary screen; CYP2C19 Supersomes, luciferin-H EGE luminescence, 30 min; inhibition, % at 5 µM; 96,000 compounds, 21% hits; AID 778, 2007;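 active means CYP2C19 inhibition above a set limit at 5 µM in the primary screen, cut at about 50% in these data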;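 further: plate controls were negative control wells for no effect and 2.5 mM tranylcypromine positive control for full effect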
CYP2C9 act: human CYP2C9 activators, primary screen, biochemical, luminescence | AID 1024, 2008 | 96,000 compounds, 1.4% hits | Cytochrome P450 2C9 (Homo sapiens), P11712 | activation factor at 5 µM | recombinant CYP2C9, luciferin-H conversion; hits give high values; factor 1 = untreated enzyme, 0 = blocked;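 active means activation factor of 2 or more for CYP2C9 at a 5 µM dose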;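 further: 0 = sulfaphenazole-blocked wells and 1 = vehicle-only wells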
CYP2C9 inhib: blockers of cytochrome P450 2C9 activity – biochemical, luminescence, ADME assay, primary screen | P11712 | CYP2C9 Supersomes, luciferin-H conversion | inhibition, % at 5 µM | 96,000 compounds, 20% hits | AID 777, 2007;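 active means blocking of liver enzyme CYP2C9 beyond about 50% at 5 µM, limit read from the data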
sEH activator: soluble epoxide hydrolase activators, primary screen, biochemical, human sEH | 91,000 compounds, 0.04% hits | Bifunctional epoxide hydrolase 2 (Homo sapiens), P34913 | activation, % at 2 µM | purified human sEH enzymatic activity, activator screen | AID 717, 2007; in the data active means activation above about 37%
Starred values were filed as active, the others as inactive. Sampled rows, rich in hits. Any-hit rate of the full collection: about 27%.

O=C(CCSc1ccccc1)Nc1ccc(OCc2ccccc2)cc1 was read as sEH inh 34, CYP2C19 activ 1, CYP2C19 inhib -5, CYP2C9 act 0.9, CYP2C9 inhib 6 and sEH activator -34.
For COc1ccccc1N1CCN(CCc2n[nH]c(=S)n2-c2ccccc2)CC1 the results were CYP2C19 activ 1.2, CYP2C19 inhib -21, CYP2C9 act 1.2 and CYP2C9 inhib -20.
Screening CCCS(=O)(=O)N1CCC(C(=O)N2CCOCC2)CC1 returned CYP2C19 activ 0.9, CYP2C19 inhib 7, CYP2C9 act 0.9 and CYP2C9 inhib 7.
Screening C=CCn1c(Cc2nc3ccccc3[nH]2)n[nH]c1=S returned sEH inh 18, CYP2C19 activ 0.2, CYP2C19 inhib 76*, CYP2C9 act 0.9, CYP2C9 inhib 6 and sEH activator -20.
CCN1CCCC1CN(Cc1cc2ccc(C)c(C)c2[nH]c1=O)C(=O)Nc1ccccc1OC (stereo unspecified) was read as sEH inh -10, CYP2C19 activ 1, CYP2C19 inhib -3, CYP2C9 act 0.9, CYP2C9 inhib 7 and sEH activator 11.
S=C(c1ccc(-c2ccc(Cl)cc2Cl)o1)N1CCCCC1 was read as sEH inh -2, CYP2C19 activ 0.4, CYP2C19 inhib 62*, CYP2C9 act 0.3, CYP2C9 inhib 72* and sEH activator -1.
Screening CCOC(=O)C1=C(C)N(C)C(C)=C(C(=O)OCC)C1c1ccc(C(=O)OC)cc1 returned sEH inh -2, CYP2C19 activ 0, CYP2C19 inhib 99*, CYP2C9 act 0, CYP2C9 inhib 99* and sEH activator 3.
For Cc1cc(C)c2cc3c(N)c(C(=O)N4CCc5ccccc5C4)sc3nc2c1 the results were sEH inh -4, CYP2C19 activ 0.9, CYP2C19 inhib 13, CYP2C9 act 0.8, CYP2C9 inhib 16 and sEH activator 6.
Screening O=C(CN(C(=O)CNC(=O)c1cccs1)c1ccc2c(c1)OCCO2)NC1CCCC1 returned sEH inh 6, CYP2C19 activ 0.8, CYP2C19 inhib 25, CYP2C9 act 0.1, CYP2C9 inhib 91* and sEH activator -6.
Screening C=CCn1c(SCc2nc3ccccc3[nH]2)nnc1-c1ccncc1 returned sEH inh -10, CYP2C19 activ 0.1, CYP2C19 inhib 93*, CYP2C9 act 0.5, CYP2C9 inhib 46 and sEH activator 9.
`CC12C(=O)N(CCC(=O)O)C(=O)C1C1C=CC2C1` (stereo unspecified) gave sEH inh 6, CYP2C19 activ 0.9, CYP2C19 inhib 7, CYP2C9 act 1, CYP2C9 inhib 2 and sEH activator -5.
Screening Cc1ccc(C(=O)NC(=S)Nc2ccc3c(c2)OCCO3)c(C)c1 returned sEH inh -3, CYP2C19 activ 1, CYP2C19 inhib -4, CYP2C9 act 1.8, CYP2C9 inhib -79 and sEH activator 3.
For COc1ccc(C(=O)CSc2nnc(-c3cccnc3)n2Cc2ccco2)cc1 the results were sEH inh -13, CYP2C19 activ 0.5, CYP2C19 inhib 53*, CYP2C9 act 0.4, CYP2C9 inhib 57* and sEH activator 13.
`Cc1ccc(SC(C)C(=O)Nc2c(C)n(C)n(-c3ccccc3)c2=O)cc1` (stereo unspecified) gave sEH inh 1, CYP2C19 activ 0.8, CYP2C19 inhib 17, CYP2C9 act 0.9, CYP2C9 inhib 7 and sEH activator 1.
Cc1ccc(NC(=O)CSc2nc3ccccc3c(=O)n2CCCN2CCCCC2)cc1C was read as sEH inh 6, CYP2C19 activ 0.5, CYP2C19 inhib 48, CYP2C9 act 0.4, CYP2C9 inhib 63* and sEH activator -7.
For COc1ccc(C2Nc3ccccc3C(=O)N2Cc2ccccc2)cc1COc1ccccn1 (stereo unspecified) the results were sEH inh 6, CYP2C19 activ 0.5, CYP2C19 inhib 54*, CYP2C9 act 0.4, CYP2C9 inhib 61* and sEH activator -4.
Cc1ccc(-c2ccc(CCC(=O)O)n2Cc2ccco2)cc1 was read as sEH inh 9, CYP2C19 activ 0.7, CYP2C19 inhib 32, CYP2C9 act 0.4, CYP2C9 inhib 57* and sEH activator -8.
Cc1ccc(-c2cc(C(=O)NCc3ccccn3)c3ccccc3n2)cc1C was read as sEH inh 3, CYP2C19 activ 0.7, CYP2C19 inhib 33, CYP2C9 act 0.4, CYP2C9 inhib 59* and sEH activator 0.
